Results on 9 compounds are retold here after PubChem BioAssay (NCATS).

Inconclusive results are not listed. The source made the active and inactive calls. The call rests on the fitted dose curve; in most records, active means well fitted cell-killing curve with a large enough effect; inconclusive means small, poorly fitted or top-dose-only effect, or effect the other way; inactive means flat fitted curve, though single readings scatter.

Holding throughout (test): Primary qHTS to identify gynecologic anti-cancer compounds using libraries of approved drugs and bioactive compounds (AID 1345084); further: nearly all actives have a fitted effect of over 55% in size
In general terms: In qHTS, concentration-response curves come from the screen itself.

The subject of one assay is C33A. To be noted: Gynecologic cancer cell panel viability, ATPlite luminescence, 48 h; series mostly up to 57.5 µM. In outline:
(§1)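 Measured: luminescence after ATPlite addition (15 min, RT). Exposure: 48 h, 37 C, 5% CO2.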

Another assay concerns Es-2. To be noted: Gynecologic cancer cell panel viability, ATPlite luminescence, 48 h; series mostly up to 57.5 µM. The gist of the method:
as §1
In general terms: In ATP-based viability assays light output follows the ATP content of the culture.

A further assay relates to HeLa. To be noted: Gynecologic cancer cell panel viability, ATPlite luminescence, 48 h; series mostly up to 57.5 µM. In outline:
as §1

A further assay deals with Hek293T. To be noted: Gynecologic cancer cell panel viability, ATPlite luminescence, 48 h, control line for the selectivity index; series mostly up to 57.5 µM. In outline:
as §1

The subject of the next assay is JEG-3. The conditions noted are these: Gynecologic cancer cell panel viability, ATPlite luminescence, 48 h; series mostly up to 57.5 µM. In outline:
as §1

The test system of another assay is OV90. The conditions noted are these: Gynecologic cancer cell panel viability, ATPlite luminescence, 48 h; series mostly up to 57.5 µM. In outline:
as §1

In a further assay the test system is PA-1. To be noted: Gynecologic cancer cell panel viability, ATPlite luminescence, 48 h; series mostly up to 57.5 µM. In outline: as §1
The next assay relates to Tov-21-G. To be noted: Gynecologic cancer cell panel viability, ATPlite luminescence, 48 h; series mostly up to 57.5 µM. In outline:
as §1

The test system of the next assay is Tov112D. The conditions noted are these: Gynecologic cancer cell panel viability, ATPlite luminescence, 48 h; series mostly up to 57.5 µM. In outline: as §1
The test system of a further assay is SKOV3. To be noted: Gynecologic cancer cell panel viability, ATPlite luminescence, 48 h; series mostly up to 57.5 µM. The gist of the method:
as §1

Another assay has as its system CASKI. The conditions noted are these: Gynecologic cancer cell panel viability, ATPlite luminescence, 48 h; series mostly up to 57.5 µM. The gist of the method: as §1
Potency means the concentration at half of the fitted maximal effect.

As to `Cc1c(OCc2cccc(-c3ccc(C(=O)O)cc3)c2)cc2c(c1C)C(=O)C(C1CCCC1)C2` (centres undefined), the Potency result in the assay on C33A, in the assay on Es-2, in the assay with HeLa, with Hek293T, in the assay on JEG-3 and in the assay on OV90 was “inactive” in each case. The Potency result with PA-1, in the assay on Tov-21-G and in the assay on Tov112D was “inactive” in each case.
Consider `COc1cc(C(N)=O)nc(-c2ccccn2)c1O`, for which the Potency result in the assay with C33A, in the assay with Es-2, in the assay on HeLa, in the assay with Hek293T, with JEG-3 and in the assay with OV90 was “inactive” throughout. Moreover, the Potency entry with PA-1, in the assay on SKOV3, with Tov-21-G and in the assay with Tov112D was “inactive” throughout.
With `C=C1C(=O)O[C@@H]2/C=C(\CO)CC/C=C(/C=O)C[C@H](O)[C@@H]12`, the Potency result with C33A, in the assay with CASKI, in the assay on HeLa, in the assay with JEG-3, with OV90 and in the assay on Tov112D was “inactive” throughout. The Potency with Tov-21-G is 28.2 µM (active).
As to `Cc1nc(NC(=O)N2CCCC2C(N)=O)sc1-c1ccnc(C(C)(C)C(F)(F)F)c1` (centres undefined), the Potency result in the assay on C33A, in the assay with Es-2, with Hek293T, in the assay with JEG-3, in the assay on Tov-21-G and in the assay with Tov112D was “inactive” each time. For the same compound, the Potency with CASKI was 3.55 µM (active); in the assay with SKOV3, 8.91 µM (active).
As for `O=S(=O)(NCc1cccc2ccccc12)c1cc(Cl)c(Oc2cccc(N3CCNCC3)c2)s1`, the Potency result in the assay with C33A, in the assay with CASKI, with HeLa, with JEG-3, in the assay with OV90 and with Tov-21-G was “inactive” each time. In addition, the Potency result with Tov112D is “inactive”.
In the case of `CCC1C(=O)N(C)c2cnc(Nc3ccc(C(=O)NC4CCN(C)CC4)cc3OC)nc2N1C1CCCC1` (centres undefined), the Potency with C33A is 20 µM (active); with CASKI, 3.98 µM (active); in the assay with JEG-3 it was 28.2 µM (active); with PA-1 it was 1.78 µM (active); in the assay with SKOV3 it was 6.31 µM (active).
Regarding `CC(C)(C)Sc1c(CC(C)(C)C(=O)O)n(Cc2ccc(Cl)cc2)c2ccc(OCc3ccc4ccccc4n3)cc12`, the Potency entry in the assay on C33A, in the assay with Es-2, in the assay on HeLa, in the assay with Hek293T, in the assay on JEG-3 and with OV90 was “inactive” each time. In addition, the Potency entry with PA-1, with Tov-21-G and in the assay with Tov112D was “inactive” each time.
Regarding `O=C(O)CSc1cc(NS(=O)(=O)c2ccc(Br)cc2)c2ccccc2c1O`, the Potency result with C33A, with CASKI, in the assay on Es-2, in the assay with Hek293T and in the assay with OV90 was “inactive” each time.
On to `O=c1cc(N2CCOCC2)nc2c3ccccc3ccn12`, for which the Potency result in the assay on C33A, in the assay on Es-2, in the assay with HeLa, with Hek293T, in the assay with JEG-3 and in the assay with OV90 was “inactive” each time. Besides, the Potency entry with PA-1, in the assay on Tov-21-G and in the assay with Tov112D was “inactive” throughout.
